Screening data deposited in PubChem BioAssay by National Center for Advancing Translational Sciences (NCATS).
Shown are actives, neighbours in structure and some others; about 14% of the full set was active somewhere.
CHX counter – counter-screen for Shiga toxin inhibitors: cycloheximide protein synthesis inhibition; cell reporter, cycloheximide protein synthesis inhibition counterscreen; actives 12% (n = 300,000); AID 2314; max response, %; in the data active = max response mostly above about 13%, no sharp cut-off; inactive = mostly below about 14%; also: read at 38.3 µM for the half of the compounds with a filed dose; 0% is about no effect
Shiga toxin inh – inhibitors of Shiga toxin in Vero cells; AID 2315; actives 9.2% (n = 290,000); Vero cells, Shiga toxin protein synthesis inhibition reporter; inhibition, % at 38.7 µM; in the data active = inhibition mostly above about 28%, no sharp cut-off; inactive = mostly below about 43%; also: 0% is about no effect
NS1 inh – influenza NS1 inhibition; Potency, µM (titrated, usually from 46.1 µM), inactives show top-dose activity, positive = more growth; AID 2326; actives 0.4% (n = 270,000); calls by dose curve; also: potency is read from the fitted curve at half-maximal effect; actives are rising curves; nearly all actives have a fitted effect of over 50% in size
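A cell-based growth assay was used: compounds that relieve NS1-induced slow growth of budding yeast raise OD600. Assay medium was yeast nitrogen base with ammonium sulphate and -URA supplement, pH 6.0, with 2% galactose.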
LmPK inhibitor – inhibitors of Leishmania mexicana pyruvate kinase | purified LmPK, Kinase-Glo ATP luminescence, 1 h | Q27686 | actives 0.37% (n = 290,000) | AID 1721 | Potency, µM (highest dose often 57.5 µM), without a hit: top-dose activity change, negative = inhibition, hits mostly inhibitors; also: potency is read from the fitted curve at half-maximal effect; % is scaled to controls: 0 for no effect and ±100 for the full control effect
Target sequence (Q27686 whole entry, looked up): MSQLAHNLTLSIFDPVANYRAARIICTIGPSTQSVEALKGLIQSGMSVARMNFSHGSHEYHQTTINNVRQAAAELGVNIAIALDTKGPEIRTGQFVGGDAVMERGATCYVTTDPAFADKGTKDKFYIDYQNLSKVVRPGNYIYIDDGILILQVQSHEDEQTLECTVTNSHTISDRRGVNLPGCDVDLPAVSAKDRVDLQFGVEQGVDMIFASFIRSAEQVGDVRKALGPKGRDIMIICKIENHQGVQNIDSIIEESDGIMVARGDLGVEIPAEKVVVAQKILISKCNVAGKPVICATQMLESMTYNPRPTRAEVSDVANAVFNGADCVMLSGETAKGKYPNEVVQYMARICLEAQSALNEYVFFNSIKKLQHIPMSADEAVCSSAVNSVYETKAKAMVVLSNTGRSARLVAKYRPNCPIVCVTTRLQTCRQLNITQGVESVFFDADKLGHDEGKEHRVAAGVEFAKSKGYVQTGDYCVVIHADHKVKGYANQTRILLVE
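In 50 mM imidazole pH 7.2 with 7 mM MgCl2, LmPK (0.1 nM) turned over PEP (0.5 mM) and ADP (0.1 mM) for 1 h at room temperature. Luciferase read-out of ATP.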
FBPA Giardia inh – Giardia lamblia aldolase inhibition; actives 0.71% (n = 290,000); A8B2U2; Potency, µM (titrated, usually from 59.6 µM), for the others: at the top dose activity, negative = inhibition, hits mostly inhibitors; purified Giardia FBPA; AID 2451; also: potency is read from the fitted curve at half-maximal effect; % is scaled to controls: 0 for no effect and ±100 for the full control effect; nearly all actives have a fitted effect of over 55% in size
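Giardia FBPA (40 nM reagent) was preincubated 10 min at RT with compound (up to 57.5 uM final), then substrate plus GAPDH/TPI/NAD/arsenate coupling system with diaphorase/resazurin was added; resorufin fluorescence (525/598 nm) was read after 20 min.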
* marks the source's active call; other numbers are inactive results; ? = inconclusive; . = not tested or not shown; [ ] = remark or other dose. Unless noted, calls follow the shape of the dose curve; as a rule, active = well fitted curve in the direction sought with a large enough effect; inconclusive = small, poorly fitted or top-dose-only effect, or another doubt; inactive = no such curve, though single readings can be large; an effect the other way counts as inactive or inconclusive.

SMILES | CHX counter | Shiga toxin inh | NS1 inh | LmPK inhibitor | FBPA Giardia inh
COC(=O)c1ccc(CSc2nnc(N)s2)cc1 | 21.4* | 73.4 | -12.9% | -6.1% | 0.5%
CC1=C(C)CC(c2ccccc2)C(C(=O)c2ccccc2O)C1 (centres undefined) | . | . | . | . | 0.5%[12.9 µM]
C=CCn1c(C)nnc1SCC(=O)N1CCN(S(=O)(=O)c2ccccc2)CC1 | -0.9 | 10.8 | -5.3% | 2.5% | 1.3%
Cc1ccc(C2=NN(C(=O)CCCC(=O)O)C(c3ccc4c(c3)OCO4)C2)cc1 (centres undefined) | 7.4 | . | 29.9% | 5.9% | 13.7%
CC1CCc2c(sc(NC(=O)c3nc4ncccn4n3)c2C#N)C1 (centres undefined) | -1.0 | -7.2 | ? | 2.7% | -0.7%
CC(=O)Nc1ccc(NC(=O)COC(=O)c2n[nH]c3ccccc23)cc1 | -0.8 | -19.9 | 5.3% | -0.6% | -3.4%
CC(=O)Oc1ccc(N(C(C)=O)S(=O)(=O)c2ccc(C)cc2C)c2ccccc12 | -0.6 | -6.0 | 5.2% | -7.6% | 1.5%
Cc1ccc(S(=O)(=O)c2cc3c(=O)n4ccccc4nc3n(C3CCCCC3)c2=N)cc1 | 6.1 | -19.4 | 11.2% | -8.3% | .
O=C(/C=C/c1ccc[nH]1)c1ccccc1 | 36.6* | 68.1* | . | -1.7% | -10.7%
COc1cc2ccccc2cc1C(=O)Nc1ccc2oc(=O)ccc2c1 | 5.1 | -4.8 | 4.6% | -1.6% | 0.7%
O=C(NCC1COCCO1)c1cc(COc2ccc(F)cc2F)on1 (centres undefined) | 9.6 | 19.8 | 9.1% | -4.8% | .
COc1ccc(-c2cc3ccc(OCC(C)=O)cc3oc2=O)cc1OC | 24.8* | 27.4* | 1.3% | -1.0% | -6.8%
CCOC(=O)/C(C#N)=C/c1c[nH]c2ccccc12 | 28.4* | 80.9* | -6.5% | 5.2% | -3.2%
CCOC(=O)c1cnc(NCc2ccccc2)nc1C | 44.4* | 54.7* | -7.0% | 0.3% | 1.0%
CSc1nnc(-c2ccc(S(=O)(=O)N3CCOCC3)cc2)n1C | -1.7 | -3.2 | 0.4% | -6.0% | 5.0%
O=C(CSc1nnnn1-c1ccc2c(c1)OCCO2)c1cccc2c1OCCO2 | 32.6* | 64.7 | -2.8% | 2.8% | 5.1%
Cc1oc2ccc(O)cc2c1C(=O)OC(C)C | 21.9* | 54.6 | 0.4% | -0.5% | -0.6%
CN(C)CCCCN1CCc2c(n(C)c3ccccc23)C1=O | . | . | -2.0% | . | .
CCC(C)C(=O)Nc1cccc(SC)c1 (centres undefined) | 16.4* | 56.1 | 3.4% | 0.3% | ?
CC(=O)NC(Cc1cc(C)ccc1C)C(=O)N1CCN(C(=O)Nc2ccc(C(C)=O)cc2)CC1 (centres undefined) | 16.6* | 13.5 | ? | 5.1% | 10.6%
CC1(C)CC(=O)c2c(Cc3ccccc3)noc2C1 | 13.3 | 31.8 | . | 2.3% | 6.0%
COc1cccc(NC(=O)c2ccccc2-c2ccccc2C(=O)O)c1 | -2.5 | . | 12.0% | 6.4% | 19.5%
CCN(CC)c1ccc(/C=C/C(=O)C2C(=O)C=C(C)OC2=O)cc1 (centres undefined) | 25.7* | 99.9* | . | ? | -3.5%
O=C(/C=C/c1ccco1)NCC1COc2ccccc2O1 (centres undefined) | 35.6* | 39.9 | -6.5% | -4.4% | 15.1%
CCC(=O)N1CCn2c1nc1ccccc12 | -0.9 | -17.0 | 1.2% | -6.9% | 3.7%
SMILES | CHX counter | Shiga toxin inh | NS1 inh | LmPK inhibitor | FBPA Giardia inh
NC(=O)c1c(NC(=O)c2ccncc2)sc2c1CCCC2 | 22.2* | 94.6* | . | -0.2% | -0.4%
CCc1ccc(OCC(=O)Nc2ccc(CN3CCCCC3)cc2)cc1 | -1.5 | -4.2 | -8.3% | -1.0% | 3.0%
Cc1ccccc1NC(=S)NC(=O)CCc1ccccc1 | 16.8* | 18.5 | -16.1% | 1.7% | -2.3%
Cc1ccc(C)c(NC(=O)c2ccccn2)c1 | 31.6* | 47.3* | -13.7% | -17.4% | -12.2%
Cc1cc(C(F)(F)F)n2nc(-c3cccs3)cc2n1 | 31.1* | 39.4* | 3.7% | -5.0% | 4.3%
Cc1cc2ncc(-c3ccc(Cl)cc3)cn2n1 | 37.1* | 92.6* | . | 1.5% | -0.4%
COC(=O)CCC(=O)OC1(C)C(=O)C2=CN(CCc3ccccn3)C(c3ccc(OC)cc3)=CC2=C(Br)C1=O (centres undefined) | . | . | . | -6.0%[11.5 µM] | ?
N#CCc1ccc(NC(=O)Nc2cccc3ccccc23)cc1 | 16.0* | 22.2 | 2.4% | 0.7% | -6.4%
COC(=O)C1=C(C(=O)OC)[C@@H]2N(C)c3ccc(OC)cc3[C@@]23C[C@@H](C(=O)OC)N(S(=O)(=O)c2ccc(C#N)cc2)C3=N1 | . | . | . | -0.2%[11.5 µM] | 0.9%[12.9 µM]
CCc1nc2ccc(C(=O)N3CCN(c4ccc(Cl)cc4)CC3)cc2nc1CC | -1.1 | -2.3 | -17.2% | -2.1% | 11.8%
Cc1ccc(NC(=O)c2cc(C)nc3ccccc23)c(Br)c1 | -2.6 | . | -24.2% | 14.1% | -0.6%
Cc1ccc(N2C(=O)Nc3cc(Cl)c(Cl)cc3N2O)cc1Cl | -3.1 | -15.0 | . | 0.2%[11.5 µM] | -23.1%
O=C(Nc1nccs1)c1ccc(Br)o1 | 33.4* | 69.4* | -2.3% | -12.4% | -4.4%
CCN(CC)c1ccc(CNc2ccc3c(c2)ncn3C(C)(C)C)cc1 | 7.5 | -3.0 | -2.5% | -1.1% | 4.6%
CCc1ccc(/C=N/Nc2ncnc3nc[nH]c23)cc1 | 40.2* | 82.1* | -0.1% | -26.7% | -0.9%
Cc1ccc(-c2noc(-c3ccccc3C(=O)NCc3ccco3)n2)cc1 | 33.1* | 62.6* | -13.0% | -0.4% | -0.8%
CC(=O)Nc1sc(C)c(C)c1C(=O)OCCOc1ccccc1 | 47.9* | 113.4* | -10.3% | 3.7% | 0.4%
O=C(c1ncc[nH]1)c1ccccc1Cl | -1.2 | 4.2 | 4.7% | 6.4% | -13.7%
Cc1cccc(C)c1NC(=O)CS(=O)CC(=O)Nc1ccc(N2CCOCC2)cc1 (centres undefined) | -4.7 | -4.4 | 5.9% | -6.2% | -6.4%
COC(=O)c1cccc(NC(=O)C2COc3ccccc3O2)c1 (centres undefined) | 32.9* | 66.0* | -20.7% | -11.5% | 0.5%
Cc1ccc(C(=O)N/C(=C\c2ccccc2)C(=O)OCc2ccccc2)cc1 | 45.2* | 71.0* | 1.4% | 1.4% | 3.9%
Nc1cccc(-c2cc3ccccc3oc2=O)c1 | 6.2 | 7.6 | 10.5% | -17.5% | -0.3%
Cc1cc2nc(-c3ccc4c(c3)CCC4)ccn2n1 | 20.4* | 46.2* | -33.3% | -5.1% | 3.2%
O=C(NCC1CCCN(C(=O)Cc2ccccc2Cl)C1)c1ccc(F)cc1 (centres undefined) | 11.1 | 11.9 | 4.6% | 1.0% | .
Fc1ccc(CNc2cnccn2)cc1 | -1.5 | -3.5 | 3.8% | -0.8% | 4.7%
Cc1ccc(S(=O)(=O)CCC(=O)N2CCN(c3ccc([N+](=O)[O-])cc3)CC2)cc1 | 14.5 | 4.7 | 1.2% | 0.3% | 8.2%
